# Assay results reported in PubChem BioAssay AID1508600 (Functional Genomics Laboratory (NCATS/FGL), 2020).
# In all, about 53,000 sequences went through this assay and about 3,700 (7%) were called active. The entries come from a sample that favours actives as a whole. Values without a mark were called inactive.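 How the source made its calls: active means gene knockdowns whose robust z-score for IL-1 alpha signal is at least 2 or at most -2, so actives lie on both sides; inactive means the rest.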
# Assay: Components of the Cytosolic LPS Sensing Pathway: Gene Identification via Genome-wide siRNA Screen;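 further: robust z of the log signal after scaling to non-targeting control siRNA wells of the plate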
# Details: RAW264.7 macrophages, IL-1a HTRF, actives lie on both sides, screened at 100 nM (by protocol), cells primed 5 h with Pam3CSK4 first
# Procedure, shortened: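 Read-out: IL-1a HTRF on supernatant, divided by plate negative-control median ×100, log-transformed and converted to robust z-score. Cells were RAW264.7 given 100 nM siRNA, Pam3CSK4-primed 5 hours, then LipidA-transfected 24 hour.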
row,Sequence,z-score
1,GGUGAAUUUGAUUGAUGAGTT against Ccnl2,-2.3 (active)
2,GGUACAAGACUGUCAUGUGTT against Mrpl3,0.356
3,GGAGAGCUGUUUGACUACATT against Melk,1.45
4,GGGCAAUCGACUGAGAAUUTT against Lingo4,-0.0246
5,CCUUCCCUUAAAUGGAACCTT against Slc9a1,1.63
6,GGAUUGCUUUUGAGCAACATT against Ccdc125,-2.05 (active)
7,GGCAAACAUCUGUAUCUAUTT against Golph3,-0.571
8,GGAGGUAUGGCGGUGAUUATT against Krt77,0.718
9,GGUGAAUGAGGACUCUGGGTT against Dcps,-1.07
10,GGAAACACCAUGAAGAUGATT against Atpif1,-0.0257
11,GGUGAAAAGGUUGAUGUCATT against Spertl,-0.368
12,GGUACAGUUACGGUCAAAUTT against Zfp952,0.739
13,GGACAAACUCCGAGACUCCTT against Utf1,-0.339
14,GCCCACCUAAACCAACAGUTT against Dap,0.989
15,GGACCUUUCUGAAGUCCAATT against Ahsp,-0.0978
16,GGCAUUGCUGGACUUUGAATT against Mvp,-1.71
17,GCUUCCUACAAUUAAUUCATT against Thap12,0.614
18,GGCUGGUGAAAGUCAAGGUTT against Arid4a,0.503
19,GGGAACGCAACAUUUCUCCTT against Oxld1,2.34 (active)
20,CGUAAAUAUGCCCGUAGUUTT against Bpifa1,0.31
21,GGUGGCCCAGUCUAAAGAATT against R74862,0.872
22,GCAGAUCCGAAUCAAUGAGTT against Twf2,0.504

row,Sequence,z-score
1,GGAGCUAUGUUCAGUUCUUTT against Qsox1,0.438
2,CCAAUAACAGGAUUGAGAATT against Tnfrsf8,-0.528
3,GGACGUGACCAUGAUGUCUTT against Oacyl,-3.46 (active)
4,CCAUUAAGAUCCGAAGUAUTT against Lrrc58,-0.36
5,GCAACUUGGCUACAAUUACTT against Dct,0.987
6,GGCACACACUCCCUGACAATT against Cst3,-0.863
7,GGAAGGUUUGUUUUGUUUGTT against Slc24a3,0.0291
8,GCAACACAAGUCAUGAAGUTT against Gabpb2,0.628
9,GGAAUUGUCUAACAGGCUGTT against Hoxd12,-0.025
10,GCUACAGACUGAACAAUGATT against Rbm17,-2.08 (active)
11,GGUUUGCCUAUUUUUUCUUTT against Trmt10c,1.9
12,GGUUUUUCUAAGAGAACGGTT against Rnft1,-0.558
13,GGAAGACAACUGUUGUGGCTT against Dagla,-0.54
14,GGACAUGUGGAAAUGGAUATT against Arhgap4,1.97
15,GGUGCUAGUGUAUGAAUUATT against Nsun5,2.39 (active)
16,CCCAAUCAGCAUUUGCUCUTT against H2-M10.3,0.104
17,UCCCUAACGGCCCUUUUUATT against H4c14,-0.729
18,GGAACUGAUUGAAAACAUCTT against Syce2,2.97 (active)
19,GCUUAAAAGUGAAGUCUUGTT against Tmem203,-0.615
20,GGUUCUCAUACAUAAACAATT against Mri1,-2.87 (active)
21,GGAAAUUGCUCAAAAAAGGTT against Asb3,0.725
22,CCCUAACAUACUGGAGCUATT against Erfe,3.56 (active)

row,Sequence,z-score
1,GAACAUCAUCUCACACUCATT against Olfr874,-0.000467
2,GCGAACGAGACACUUCAAUTT against Pla2g4a,1.51
3,GGAGAACAAGGCAAAAGAATT against Mindy4,-0.945
4,GCACCCAAACUUAAAAUAGTT against Spink10,-0.69
5,GGGACUUUGGUCAAUAAUGTT against Tcf19,0.247
6,CCCUCAUUGUAACCUUAACTT against Olfr792,-2.27 (active)
7,GCGCACAACAGACUUCUAUTT against Epm2a,0.0628
8,GGUACCUCUACACAGAUGATT against Fgf21,0.0136
9,GGGCAACUUUGAUUAAUCATT against Hsd3b7,1.02
10,GCCAAAUUAGCAGCUUGUGTT against Rln3,-0.0674
11,GCUACCGUGGGCGAUGUAATT against Dbi,-0.37
12,GGAAGUAGAGCUUCAAAUGTT against Cdkl2,2.8 (active)
13,GGUGGAAGCACAGAGUUGCTT against Prdm15,2.14 (active)
14,GGACAACCAAAAUGCAUUUTT against Zic3,0.517
15,GGGAGCUAUUUAUCCUAUUTT against Zc4h2,0.214
16,GCCCAGAGUUACGAGUAUGTT against Aacs,2.23 (active)
17,GCUGAUGGACAAAUUCCACTT against Rapgef1,0.505
18,CCUGUUAUGACCGUUCAUGTT against Prpf4,0.551
19,GGCUCCAAAUCAAACUCUATT against Eif4e3,2.19 (active)
20,GGAGUUGGUUCUGUGUUAUTT against Tcf7l2,-0.271
21,GGUCCAGAGAAGGCAAGCUTT against Elf3,5.87 (active)
22,GGAAUGUGUUGAAAUAUGATT against P4ha3,0.0288

row,Sequence,z-score
1,GGGUCCUAAAAAUUCAAUUTT against Decr2,-0.106
2,GGAGAACCAGAUCCUGAUCTT against Mypop,0.511
3,GGAAACAUUGUCAUCAUGATT against Olfr1299,-0.787
4,CGACUACCACACGUGGAAUTT against Hvcn1,1.36
5,GGAACCUCUCAAUUUUGCGTT against Pik3ip1,0.659
6,CCAGAGCUUAUUGAGAUGCTT against Myh4,-0.475
7,GCGAUUCCUAGAGCUGAGCTT against Git1,-2.5 (active)
8,GGCAAACAAAUGGUUUGUUTT against Zfp324,-0.544
9,GAAGCAGAUACCAAAACAATT against Kir3dl1,-3.02 (active)
10,GGUUGAAGCAGAAGAUAAUTT against Asnsd1,-2.2 (active)
11,GGACCAAGGAAUAUUUCCCTT against Serpinb9b,-0.564
12,GGAUCAAAUUCUACCUUAGTT against Tbc1d5,-0.595
13,GGAUGAUCGGCACUAUAACTT against Otulin,1.81
14,GCUUUGAGAACCUUGGUAATT against Rab9b,-0.652
15,GCCACUGGUUCACCAUGCATT against Ugt1a9,-0.52
16,GGAGGGAGUAUCCAUGUCATT against Nr2c2,0.209
17,GGCCACAAACAGAAUUAUCTT against Mrpl2,-0.219
18,GGACUGCCUUAAUUAAAGUTT against Coa6,1.7
19,CGACGAAGAUAUUUACAGUTT against Vav1,0.504
20,GGUUCAUGAAUGACAAACUTT against Sult4a1,0.383
21,CGAAUAUGGUAUUCACUCATT against Skint4,0.157
22,GGAGUUCAAAGAUGCAAUUTT against Zfyve27,2.33 (active)

row,Sequence,z-score
1,CCCAUAAGGGUGAAAUUCGTT against Tax1bp1,0.444
2,CCCUACUGUAUUAGAAAACTT against Dnph1,2.1 (active)
3,GGCAAAUGUAGACAUGUAUTT against Defb44-ps,-0.0483
4,GCUGUGGACGGACUCUAUATT against Dhodh,0.00503
5,GGAUCUGAGUGCUCUACUGTT against Kctd20,2.08 (active)
6,GGCCUCGAACAGUUUAUUATT against Snx12,0.471
7,CCUAUUGAGUCAUCCAUCGTT against Utp25,-0.586
8,CGCAACAGAUAGUAAAUAUTT against Ufsp2,-1.21
9,GGAGAAGGGCUUUUCUGUUTT against Gbp5,-0.729
10,GGGUGUACAGGAUUUCCACTT against Nfyc,0.0255
11,GGAUAUACAAGCACAAACUTT against Gjc3,0.432
12,GCAUAUAAGAGAAGUGCCUTT against Parl,0.298
13,GGAAGAAAUGGAAUUGAAGTT against Pcdhga6,0.649
14,GGAGCUUAGACAAAAAGCCTT against Spty2d1,-1.04
15,CCGACCUGAAGACCUUACATT against Tmem18,-0.501
16,GGACAGAUUCGACAAAGAGTT against Olfr1535,-0.193
17,GCACACGUCCUAUAAAAAUTT against Rad54b,0.532
18,GGAACUGCUUACGAAAUACTT against Lama4,-2.33 (active)
19,CCUCUUUCGACAAGAGCUCTT against Atp1a3,0.904
